Results filed as inconclusive are left out. The source made the active and inactive calls. Rule for the calls: active = hit-call score of the fitted dose curve at least 0.9, where 1 is the maximum; inconclusive = response in the unintended direction; inactive = score below 0.9.
These compounds were tested against human Esterase Plasma (ES), BCHE (gene 590) (UniProt P06276) (assay: NVS_ENZ_hES: NovaScreen (NVS) Enzymatic Assay for human Esterase Plasma (ES) (AID 2283157)).
Chain of human Esterase Plasma (ES), BCHE (gene 590) (P06276 whole entry, looked up): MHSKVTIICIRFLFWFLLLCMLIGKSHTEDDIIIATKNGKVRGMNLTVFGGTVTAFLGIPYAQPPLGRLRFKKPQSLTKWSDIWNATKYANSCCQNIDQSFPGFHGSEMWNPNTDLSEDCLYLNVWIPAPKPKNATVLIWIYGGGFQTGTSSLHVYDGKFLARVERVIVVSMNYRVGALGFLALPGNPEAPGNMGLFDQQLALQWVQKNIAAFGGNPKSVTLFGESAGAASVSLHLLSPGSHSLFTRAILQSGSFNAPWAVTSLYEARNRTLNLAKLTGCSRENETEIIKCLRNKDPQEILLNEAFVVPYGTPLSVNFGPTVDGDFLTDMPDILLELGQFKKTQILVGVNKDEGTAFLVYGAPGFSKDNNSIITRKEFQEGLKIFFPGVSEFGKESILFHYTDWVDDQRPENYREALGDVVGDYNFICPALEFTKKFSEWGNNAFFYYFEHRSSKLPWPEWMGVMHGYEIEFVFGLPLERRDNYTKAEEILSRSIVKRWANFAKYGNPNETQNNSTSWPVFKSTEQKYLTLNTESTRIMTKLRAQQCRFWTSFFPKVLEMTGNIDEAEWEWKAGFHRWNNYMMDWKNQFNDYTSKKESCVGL
Method in brief: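 Screening ran at 25 uM in duplicate, followed by singleton concentration series reaching 50 uM for actives. Human plasma protein, colorimetric detection, 0.25 h exposure, DMSO negative control.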
In the case of `C[C@]12CC[C@@H]3c4ccc(O)cc4CC[C@H]3[C@@H]1CC[C@H]2O`, the outcome is reported as “inactive”.
For `NCc1cccc(C2CCN(C(=O)c3ccc(C#Cc4ccccc4F)o3)CC2)c1`, the AC50 was 25 µM (active).
With `CCOC(=O)O[C@H](C)OC(=O)c1ccc2c(c1)cc(C(=O)NC1CCN(C(C)C)CC1)n2Cc1cc(-c2ccc(Cl)s2)on1` the AC50 was 9.43 µM (active).
With `CN(C)c1ccc(C(=C2C=CC(=[N+](C)C)C=C2)c2ccc(N(C)C)cc2)cc1` the AC50 was 1.62 µM (active).
In the case of `COc1cccc([C@H](O)C2CCN(CCc3ccc(F)cc3)CC2)c1OC`, the AC50 is reported as 18.2 µM (active).

The compounds below were run against human Ephrin type-A Receptor 1 (EphA1), EPHA1 (gene 2041) (UniProt P21709) (assay: NVS_ENZ_hEphA1: NovaScreen (NVS) Enzymatic Assay for human Ephrin type-A Receptor 1 (EphA1) (AID 2283158);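 note: activity is signal loss versus DMSO meaning EphA1 kinase inhibition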).
Chain of human Ephrin type-A Receptor 1 (EphA1), EPHA1 (gene 2041) (P21709 whole entry, looked up): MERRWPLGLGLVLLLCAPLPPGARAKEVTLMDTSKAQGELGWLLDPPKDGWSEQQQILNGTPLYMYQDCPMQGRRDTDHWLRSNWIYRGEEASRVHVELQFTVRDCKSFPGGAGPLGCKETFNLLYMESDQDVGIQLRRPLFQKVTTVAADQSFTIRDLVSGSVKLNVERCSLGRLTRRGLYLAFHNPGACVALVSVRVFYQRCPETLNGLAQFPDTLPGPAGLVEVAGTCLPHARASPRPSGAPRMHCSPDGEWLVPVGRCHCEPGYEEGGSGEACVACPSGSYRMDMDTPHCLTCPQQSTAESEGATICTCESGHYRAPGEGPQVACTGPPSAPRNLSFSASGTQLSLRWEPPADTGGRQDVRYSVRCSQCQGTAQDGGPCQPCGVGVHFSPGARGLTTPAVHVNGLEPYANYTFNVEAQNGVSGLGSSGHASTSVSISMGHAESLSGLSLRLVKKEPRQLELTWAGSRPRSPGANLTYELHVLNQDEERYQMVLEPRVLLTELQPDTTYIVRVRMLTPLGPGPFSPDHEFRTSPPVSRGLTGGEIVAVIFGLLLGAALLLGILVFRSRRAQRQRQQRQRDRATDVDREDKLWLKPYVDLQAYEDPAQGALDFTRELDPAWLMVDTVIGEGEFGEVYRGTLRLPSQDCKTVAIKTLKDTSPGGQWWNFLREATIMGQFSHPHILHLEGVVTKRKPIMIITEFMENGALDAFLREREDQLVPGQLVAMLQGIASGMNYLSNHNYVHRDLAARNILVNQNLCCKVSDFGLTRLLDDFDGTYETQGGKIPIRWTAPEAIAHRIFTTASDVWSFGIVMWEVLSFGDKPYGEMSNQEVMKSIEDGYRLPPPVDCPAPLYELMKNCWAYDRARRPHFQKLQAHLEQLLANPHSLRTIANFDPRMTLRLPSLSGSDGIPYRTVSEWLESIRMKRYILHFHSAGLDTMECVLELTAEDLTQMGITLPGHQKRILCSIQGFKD
Method in brief: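 Biochemical kinase assay run cell-free; 1 h incubation; readout is fluorescence with mobility-shift separation of product. Concentration-response up to 50 uM for actives from a 25 uM screen.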
`CCCCCc1ccc(N)cc1` was tested, and the outcome was “inactive”.
For `CC(O)CC(C)(C)O` (stereo not given), the outcome was “inactive”.
For `CC1(C)NC(=O)N(c2ccc([N+](=O)[O-])c(C(F)(F)F)c2)C1=O`, the outcome was “inactive”.
In the case of `CCCCCCCCN(C)CCCCCCCC`, the outcome is reported as “inactive”.

What follows are compounds tested against Glycogen synthase kinase-3 beta (Homo sapiens) (UniProt P49841) (assay: NVS_ENZ_hGSK3b: NovaScreen (NVS) Enzymatic Assay for human Glycogen Synthase Kinase-3 beta (GSK3b) (AID 2283165)).
Chain of Glycogen synthase kinase-3 beta (Homo sapiens) (P49841 whole entry, looked up): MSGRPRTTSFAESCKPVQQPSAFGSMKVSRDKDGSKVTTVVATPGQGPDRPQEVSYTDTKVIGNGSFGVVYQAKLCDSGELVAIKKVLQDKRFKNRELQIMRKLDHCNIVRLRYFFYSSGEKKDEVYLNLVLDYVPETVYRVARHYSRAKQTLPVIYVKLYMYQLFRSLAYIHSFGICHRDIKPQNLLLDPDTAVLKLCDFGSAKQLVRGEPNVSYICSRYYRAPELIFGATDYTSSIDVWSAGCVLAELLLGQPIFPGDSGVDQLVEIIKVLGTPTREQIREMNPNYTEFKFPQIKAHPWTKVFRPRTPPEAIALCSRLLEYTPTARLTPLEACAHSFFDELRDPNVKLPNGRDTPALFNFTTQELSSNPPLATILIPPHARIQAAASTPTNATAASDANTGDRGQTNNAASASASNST
Method in brief: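 Recombinant enzyme with specific fluorescent substrate, 1 h, product separated by electrophoretic mobility shift. Primary duplicate screen at 25 uM; actives (e.g. 30% inhibition) followed in singleton concentration-response to 50 uM. Signal loss fitted versus DMSO.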
`CCCCCCCCCCCCO` was tested, and the outcome was “inactive”.
In the case of `Oc1ccccc1`, the outcome is reported as “inactive”.
For `O=c1ccc2ccccc2o1`, the outcome was “inactive”.
With `CC1=CC(=O)/C(=C(/C)O)C(=O)O1` the outcome was “inactive”.

These compounds were tested against human Janus Kinase 2 (Jak2), JAK2 (gene 3717) (UniProt O60674) (assay: NVS_ENZ_hJak2: NovaScreen (NVS) Enzymatic Assay for human Janus Kinase 2 (Jak2) (AID 2283169)).
Chain of human Janus Kinase 2 (Jak2), JAK2 (gene 3717) (O60674 whole entry, looked up): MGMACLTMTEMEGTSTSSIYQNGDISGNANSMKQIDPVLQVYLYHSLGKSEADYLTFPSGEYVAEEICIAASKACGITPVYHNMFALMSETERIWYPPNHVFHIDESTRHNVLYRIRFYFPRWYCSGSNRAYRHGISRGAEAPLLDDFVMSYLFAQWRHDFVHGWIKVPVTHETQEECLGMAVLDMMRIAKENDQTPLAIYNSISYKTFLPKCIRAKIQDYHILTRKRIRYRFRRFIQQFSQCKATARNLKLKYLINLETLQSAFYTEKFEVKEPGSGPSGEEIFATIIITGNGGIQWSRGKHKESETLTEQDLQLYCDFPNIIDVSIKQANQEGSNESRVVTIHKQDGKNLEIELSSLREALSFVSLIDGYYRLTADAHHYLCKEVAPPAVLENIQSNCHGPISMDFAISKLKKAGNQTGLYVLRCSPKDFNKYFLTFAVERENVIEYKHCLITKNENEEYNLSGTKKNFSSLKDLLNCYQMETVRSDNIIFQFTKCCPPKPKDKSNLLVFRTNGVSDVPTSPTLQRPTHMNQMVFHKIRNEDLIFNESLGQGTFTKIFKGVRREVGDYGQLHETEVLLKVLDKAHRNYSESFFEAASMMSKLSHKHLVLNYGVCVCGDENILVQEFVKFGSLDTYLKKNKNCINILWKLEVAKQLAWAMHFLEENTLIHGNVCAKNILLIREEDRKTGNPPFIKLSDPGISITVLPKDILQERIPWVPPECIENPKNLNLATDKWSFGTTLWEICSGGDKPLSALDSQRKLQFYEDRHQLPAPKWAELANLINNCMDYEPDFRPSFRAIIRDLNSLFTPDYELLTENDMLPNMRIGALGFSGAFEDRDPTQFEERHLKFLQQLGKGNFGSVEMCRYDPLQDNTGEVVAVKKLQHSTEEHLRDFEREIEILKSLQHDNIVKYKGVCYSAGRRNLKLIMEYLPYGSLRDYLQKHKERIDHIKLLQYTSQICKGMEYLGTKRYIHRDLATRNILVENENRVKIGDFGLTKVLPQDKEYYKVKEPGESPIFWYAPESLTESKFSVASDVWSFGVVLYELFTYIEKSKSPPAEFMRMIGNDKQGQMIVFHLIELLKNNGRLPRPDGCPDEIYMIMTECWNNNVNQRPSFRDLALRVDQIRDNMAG
Method in brief: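 Single-point duplicate screen at 25 uM, with hits run in concentration series to a 50 uM top dose. Substrate-product separation by mobility shift with fluorescence detection, 1 h post-dosing; DMSO baseline.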
In the case of `O=C(OCCCCCCOC(=O)c1ccccc1)c1ccccc1`, the outcome is reported as “inactive”.
For `O=C(O)Cc1cc(I)c(Oc2ccc(O)c(I)c2)c(I)c1`, the outcome was “inactive”.
For `CCO[Si](CCCNC(N)=O)(OCC)OCC`, the outcome was “inactive”.
In the case of `O=C(O)c1ccccc1C(=O)OCc1ccccc1`, the outcome is reported as “inactive”.

Each compound was assayed against Collagenase 3 (Homo sapiens) (UniProt P45452) (assay: NVS_ENZ_hMMP13: NovaScreen (NVS) Enzymatic Assay for human Matrix Metalloproteinase-13 (MMP13) (AID 2283182)).
Method in brief: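 Recombinant MMP13 cleaving fluorescent substrate, cell-free, measured 1 h after dosing. Primary duplicate screen at 25 uM; actives tested in concentration-response up to 50 uM; loss of signal relative to DMSO.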
With `NCc1cccc(C2CCN(C(=O)c3ccc(C#Cc4ccccc4F)o3)CC2)c1` the AC50 was 19.5 µM (active).
With `CCOC(=O)O[C@H](C)OC(=O)c1ccc2c(c1)cc(C(=O)NC1CCN(C(C)C)CC1)n2Cc1cc(-c2ccc(Cl)s2)on1` the AC50 was 15.2 µM (active).
`COCC(C)OCC(C)OCC(C)O` (stereo not given) was tested, and the outcome was “inactive”.

Each compound was assayed against human Matrix Metalloproteinase-7 (MMP7), MMP7 (gene 4316) (UniProt P09237) (assay: NVS_ENZ_hMMP7: NovaScreen (NVS) Enzymatic Assay for human Matrix Metalloproteinase-7 (MMP7) (AID 2283183)).
Chain of human Matrix Metalloproteinase-7 (MMP7), MMP7 (gene 4316) (P09237 whole entry, looked up): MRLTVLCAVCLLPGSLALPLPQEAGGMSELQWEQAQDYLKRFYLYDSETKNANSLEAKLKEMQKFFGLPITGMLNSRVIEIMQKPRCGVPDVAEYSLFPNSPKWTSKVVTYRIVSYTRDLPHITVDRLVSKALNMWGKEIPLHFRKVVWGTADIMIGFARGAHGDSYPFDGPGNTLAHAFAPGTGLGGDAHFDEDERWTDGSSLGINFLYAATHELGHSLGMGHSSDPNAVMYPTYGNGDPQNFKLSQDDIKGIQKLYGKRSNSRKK
Method in brief: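 Compounds first tested at 25 uM in duplicate, then at up to 50 uM in concentration series if active. Protease activity measured by fluorescence intensity 1 h after dosing, with fitting relative to DMSO.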
For `C[C@]12CC[C@@H]3c4ccc(O)cc4CC[C@H]3[C@@H]1CC[C@H]2O`, the outcome was “inactive”.
`O=C(O)Cn1c(=O)n(Cc2ccc(Br)cc2F)c(=O)c2ccc(Cl)cc21` was tested, and the outcome was “inactive”.
With `COCC(C)OCC(C)OCC(C)O` (stereo not given) the outcome was “inactive”.

The compounds below were run against human Matrix Metalloproteinase-2 (MMP2), MMP2 (gene 4313) (UniProt P08253) (assay: NVS_ENZ_hMMP2: NovaScreen (NVS) Enzymatic Assay for human Matrix Metalloproteinase-2 (MMP2) (AID 2283184)).
Chain of human Matrix Metalloproteinase-2 (MMP2), MMP2 (gene 4313) (P08253 whole entry, looked up): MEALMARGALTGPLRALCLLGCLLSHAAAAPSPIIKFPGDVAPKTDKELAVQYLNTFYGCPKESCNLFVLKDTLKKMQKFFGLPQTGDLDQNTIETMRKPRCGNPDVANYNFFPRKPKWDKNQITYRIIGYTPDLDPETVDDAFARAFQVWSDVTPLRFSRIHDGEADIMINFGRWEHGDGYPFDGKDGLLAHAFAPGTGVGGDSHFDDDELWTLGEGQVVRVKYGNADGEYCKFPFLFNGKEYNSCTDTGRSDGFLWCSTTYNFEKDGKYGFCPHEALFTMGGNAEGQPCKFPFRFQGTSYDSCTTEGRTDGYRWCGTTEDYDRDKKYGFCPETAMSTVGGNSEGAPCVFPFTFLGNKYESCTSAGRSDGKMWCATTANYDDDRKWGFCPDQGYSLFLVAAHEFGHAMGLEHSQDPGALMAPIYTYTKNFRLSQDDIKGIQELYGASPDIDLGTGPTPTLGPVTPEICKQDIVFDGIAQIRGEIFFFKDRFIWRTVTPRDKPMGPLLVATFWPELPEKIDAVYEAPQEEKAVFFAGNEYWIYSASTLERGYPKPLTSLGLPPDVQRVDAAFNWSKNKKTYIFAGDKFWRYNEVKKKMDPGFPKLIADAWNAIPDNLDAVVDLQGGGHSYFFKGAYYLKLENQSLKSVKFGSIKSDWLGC
Method in brief: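 Compounds first screened in duplicate at a single 25 uM, with actives followed up in concentration series. Recombinant human MMP2 cleaves a fluorogenic substrate; fluorescence taken at 1 h, inhibition fitted relative to DMSO.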
In the case of `NCc1cccc(C2CCN(C(=O)c3ccc(C#Cc4ccccc4F)o3)CC2)c1`, the AC50 is reported as 10.1 µM (active).
In the case of `CC(C)(c1cc(Br)c(O)c(Br)c1)c1cc(Br)c(O)c(Br)c1`, the outcome is reported as “inactive”.
`CCCCCCCCCCCC[N+](C)(C)C` was tested, and the outcome was “inactive”.

The compounds below were run against human Matrix Metalloproteinase-9 (MMP9), MMP9 (gene 4318) (UniProt P14780) (assay: NVS_ENZ_hMMP9: NovaScreen (NVS) Enzymatic Assay for human Matrix Metalloproteinase-9 (MMP9) (AID 2283190);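 note: cell-free recombinant MMP9 protease activity read by fluorescent substrate signal; active means inhibition seen as loss of fluorescence signal versus DMSO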).
Chain of human Matrix Metalloproteinase-9 (MMP9), MMP9 (gene 4318) (P14780 whole entry, looked up): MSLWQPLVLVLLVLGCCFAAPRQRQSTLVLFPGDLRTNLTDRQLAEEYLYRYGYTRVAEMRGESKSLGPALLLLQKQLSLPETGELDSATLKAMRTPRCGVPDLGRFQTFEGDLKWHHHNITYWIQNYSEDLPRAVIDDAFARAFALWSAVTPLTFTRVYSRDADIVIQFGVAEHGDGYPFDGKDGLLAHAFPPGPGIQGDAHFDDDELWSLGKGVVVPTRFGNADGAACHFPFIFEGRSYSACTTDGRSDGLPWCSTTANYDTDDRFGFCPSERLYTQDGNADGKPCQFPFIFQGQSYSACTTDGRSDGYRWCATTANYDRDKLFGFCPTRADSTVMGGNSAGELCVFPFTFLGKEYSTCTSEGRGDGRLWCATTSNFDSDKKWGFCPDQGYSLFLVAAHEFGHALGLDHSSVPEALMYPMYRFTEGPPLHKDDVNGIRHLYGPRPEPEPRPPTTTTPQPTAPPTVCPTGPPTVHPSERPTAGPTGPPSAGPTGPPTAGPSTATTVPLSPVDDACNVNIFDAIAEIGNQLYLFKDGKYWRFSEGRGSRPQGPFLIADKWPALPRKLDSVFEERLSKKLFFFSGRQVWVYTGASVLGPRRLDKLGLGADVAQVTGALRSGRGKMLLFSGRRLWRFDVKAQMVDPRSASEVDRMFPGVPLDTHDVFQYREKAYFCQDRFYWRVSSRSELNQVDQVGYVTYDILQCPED
Method in brief: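 Extracted enzyme, fluorescent substrate, 1 h post-dose read. Single conc 25 uM in duplicate, then concentration series for actives. Activity = signal loss relative to DMSO negative control.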
For `NCc1cccc(C2CCN(C(=O)c3ccc(C#Cc4ccccc4F)o3)CC2)c1`, the AC50 was 30.1 µM (active).
With `CCOC(=O)O[C@H](C)OC(=O)c1ccc2c(c1)cc(C(=O)NC1CCN(C(C)C)CC1)n2Cc1cc(-c2ccc(Cl)s2)on1` the AC50 was 30.9 µM (active).
With `CN(C)c1ccc(C(=C2C=CC(=[N+](C)C)C=C2)c2ccc(N(C)C)cc2)cc1` the AC50 was 14.5 µM (active).
`O=C=NCCCCCCN=C=O` was tested, and the outcome was “inactive”.
